Shown are actives, neighbours in structure and some others; about 3.2% of the full set was active somewhere.
p53null 39C kill – selectivity test: cytotoxicity in p53 null cells, nonpermissive temperature; H1299 p53-null (neo) cells, 39C, ATPlite viability, 24 h; 0.97% of 55,000 active; Potency, µM (doses to about 46.1 µM), inactives show at the top dose activity, negative = cell killing, hits mostly cytotoxic;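 also: 0% = DMSO only and -100% = full killing by 100 µM tamoxifen; nearly all actives have a fitted effect of over 50% in size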
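H1299 lung cancer cells, p53-null (H1299-neo) or expressing p53 A138V (H1299-p53A138V), were plated overnight at 37C, then exposed to compounds at up to 46 uM for 24 hr at 39C. Viability was read by ATP-based luminescence.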
p53null 32C tox – p53 null cell cytotoxicity, permissive temperature; H1299-neo p53 null cells, ATP luminescence, 24 h, 32C; Potency, µM (top dose mostly 46.1 µM), for the others: top-dose activity change, negative = cytotoxicity, most hits filed as cytotoxic; 0.62% of 55,000 active;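 also: 0% = DMSO only and -100% = full killing by 100 µM tamoxifen; nearly all actives have a fitted effect of over 55% in size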
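Cells lacking p53 (H1299-neo) are plated at 600 per well and allowed to settle overnight at 37C. Test compounds (up to 46 uM) are added and held 24 hours at 32C, then ATP is quantified by luminescence.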
pS6 MEF inh – inhibitors of mTORC1 signaling in Tsc2-/- p53-/- MEF cells | Tsc2-/- p53-/- MEF, phospho-rpS6 immunofluorescence/PI, 24 h | Potency, µM (top dose mostly 38.3 µM), without a hit: at the highest dose activity change, negative = inhibition, most hits filed as inhibitors | 0.78% of 44,000 active;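 also: plate controls were DMSO for no effect and rapamycin for full effect; nearly all actives have a fitted effect of over 50% in size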
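Immunofluorescence of rpS6 phosphorylation in Tsc2-/-, p53-/- MEFs after 24 h compound exposure, normalized to propidium iodide signal. Activity is expressed as % positive cells, thresholded with 7.5 nM rapamycin.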
PMP22 txn prim – modulators of PMP22 gene transcription in S16 Schwann cells; S16 Pmp22-F2sN Schwann cells, FLuc/NLuc coincidence luminescence, 24 h; AID 1508649; 2% of 43,000 active; Potency, µM (titrated, usually from 57.5 µM), without a hit: at the highest dose activity change, negative = inhibition, usual class: inhibitors; active = clear falling dose curves in both reporters; inconclusive = both reporters move, but less clearly or upward; inactive = either reporter flat; the % is the NLuc reporter signal
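Luminescent read-out of sequential FLuc and NLuc signals from a reporter embedded in the Pmp22 3' UTR of S16 Schwann cells, taken after 24 h compound exposure at 37C; compounds reducing both signals score as inhibitors of expression.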
S16 F2sN tox – S16 Schwann cell cytotoxicity. S16 Pmp22-F2sN Schwann cells (luciferase reporters placed in the Pmp22 gene) viability, CellTiter-Glo, 24 h. Potency, µM (top dose mostly 57.5 µM), inactives show at the top dose activity change, negative = cytotoxicity, actives largely listed as cytotoxic. 0.48% of 43,000 active. AID 1508642; also: nearly all actives have a fitted effect of over 65% in size
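Seed 500-1,000 S16 Pmp22-F2sN cells per well in phenol-red-free DMEM with 10% heat-inactivated FBS; pin-add 23 nL compound; incubate 24 h at 37C; add CellTiter-Glo, wait 15 min protected from light; read luminescence.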
Numbers without * were called inactive; ? = inconclusive; / = no result given; [ ] = another dose, or the depositor's remark. Unless noted, calls follow the shape of the dose curve; as a rule, active = well fitted curve in the direction sought with a large enough effect; inconclusive = small, poorly fitted or top-dose-only effect, or another doubt; inactive = no such curve, though single readings can be large; an effect the other way counts as inactive or inconclusive. Unless noted, % is scaled to controls: 0 for no effect and ±100 for the full control effect; potency is read from the fitted curve at half-maximal effect.

SMILES	p53null 39C kill	p53null 32C tox	pS6 MEF inh	PMP22 txn prim	S16 F2sN tox
CCC(=O)N1c2ccccc2CC1C(=O)NCCc1ccc(OC)c(OC)c1 (configuration not stated)	-7%	6%	0%	7%	-10%
COc1ccc(C(=O)Nc2cc(C(F)(F)F)ccc2N2CCN(c3ccccc3)CC2)cc1OC	-4%	?	4%	-15%	7%
CC1CCCN(CCCNC(=O)c2ccc3c(c2)N(Cc2ccc(Cl)cc2)C(=O)c2ccccc2S3(=O)=O)C1 (configuration not stated)	16µM*	?	13µM*	?	?
COc1cccc(C(=O)Nc2cccc(-c3cn4ccsc4n3)c2)c1OC	13µM*	-29%	0%	5%	-8%
CCOC(=O)c1c(NC(=O)c2cc(CC)on2)sc(C)c1C	19%	5%	-11%	/	/
CC(C(=O)NCc1cccc(Br)c1)n1ncn2cccc2c1=O (configuration not stated)	13µM*	?	0.58µM*	4%	0%
CC(=O)c1ccc(NC(=O)C2CCC(CNS(=O)(=O)c3cccs3)CC2)cc1 (configuration not stated)	-25%	-4%	-1%	-4%	17%
CCc1cccc(C)c1NC(=O)Cn1nc(C)n2cccc2c1=O	13µM*	-3%	?	-4%	-3%
COc1ccc(NC(=O)C(NC(=O)/C=C\c2ccc3c(c2)OCO3)c2ccccc2)cc1 (configuration not stated)	15%	1%	10µM*	-24%	-28%
Cc1ccccc1Nc1c(-c2ccc(N3CCOCC3)cc2)nc2ccccn12	0.32µM*	1.6µM*	?	0%	-13%
CCOc1ccc(CNS(=O)(=O)c2cc(-c3cc(C)no3)ccc2C)cc1OC	-5%	-9%	3%	-9%	0%
Cc1c2cnn(-c3ccccc3)c(=O)c2c(C)n1C(C)C(=O)NCc1cccc(Br)c1 (configuration not stated)	-16%	19%	-9%	?	-16%
Cc1cc(Nc2cccc(Cl)c2)nc2ccc(NC(=O)c3cccc(N(C)C)c3)cc12	3%	0%	-7%	-71%	-17%
O=S1(=O)N=C(Nc2nc3c(s2)CCCC3)c2ccccc21	5.6µM*	11µM*	/	/	/
Cc1cc(Nc2cccc(Cl)c2)nc2ccc(NC(=O)c3cccnc3)cc12	25µM*	?	-3%	?	?
Cc1ccc(C2=CC(c3ccccc3C)n3c(nc4ccccc43)N2)cc1 (configuration not stated)	?	1.3µM*	-7%	?	?
CCc1cccc(NC(=O)c2ccc(CN3C(=O)C(C)=C(c4ccc(OC)cc4)S3(=O)=O)cc2)c1	0%	2%	-10%	-8%	-8%
CC1CCCCN1c1nc(-c2ccc(C(C)(C)C)cc2)nc2ccccc12 (configuration not stated)	16µM*	13µM*	-11%	-14%	-1%
O=C(C1CCN(c2ncnc3c2nc2n3CCCCC2)CC1)N1CCN(c2ccc(F)cc2)CC1	-23%	5%	0%	?	?
OCCCn1c(-c2ccc(F)cc2)csc1=Nc1ccc(F)cc1	1%	-4%[9.22 µM]	-4%	?	?
CC1=C(c2ccc(C)c(C)c2)S(=O)(=O)N=C1N1CCC(C(=O)NCc2ccc(N(C)C)cc2)CC1	2%	-5%	1%	-24%	-11%
O=C(CN1C(=O)COc2ccc(S(=O)(=O)NC3CCCC3)cc21)NCc1ccc(Cl)cc1	-23%	3%	-1%	-29%	-5%
CCN(CC)CCNC(=O)c1ccc2c(c1)sc1nc(-c3ccc(F)cc3)cn12	-14%	-2%	-11%	?	?
CCc1ccc(C2=CC(c3c(F)cccc3Cl)n3c(nc4ccccc43)N2)cc1 (configuration not stated)	?	8.9µM*	0%	?	?
Cc1ccc(-c2cn(-c3cccc(Cl)c3)c(S(=O)(=O)CC(=O)Nc3ccccc3F)n2)cc1	21%	28%	-13%	7%	-27%
SMILES	p53null 39C kill	p53null 32C tox	pS6 MEF inh	PMP22 txn prim	S16 F2sN tox
CCCNC(=O)c1ccc(-n2c(-c3ccccc3)cc3c2CCC(C)C3)cc1 (configuration not stated)	44%	0%	?	?	25%
CCOc1ccc(S(=O)(=O)Nc2cccc(-c3ccc(N4CCC(C)CC4)nn3)c2)cc1	?	?	-3%	/	/
O=S(=O)(c1ccc(-c2csc(=Nc3ccc(F)cc3)n2CCCCCCO)cc1)N1CCCC1	?	1%[9.22 µM]	?	8.8µM*	18µM*
Cc1oc(-c2cccc(Cl)c2)nc1CN1CCC(C(=O)NCCCN2CCN(c3ccc(F)cc3)CC2)CC1	0%	0%	0%	9.6µM*	10µM*
COc1ccc(Cn2c(C(=O)O)c(CNCc3ccc(SC)cc3)c3ccc(OC)cc32)cc1	?	4%	16µM*	?	?
CCc1ccc(NC(=O)CSc2nnc3[nH]c(=O)cc(-c4ccccc4)n23)cc1	?	2.5µM*	-3%	-18%	-12%
CCCCC(=O)N1CCc2cc(OC)c(OC)cc2C1COc1ccc(OC)cc1 (configuration not stated)	10%	0%	8%	?	-14%
Cc1cccc(N2CCN(C(=O)c3c(C)oc4nc(C)nc(N5CCCC5)c34)CC2C)c1 (configuration not stated)	-30%	11%	7%	8%	2%
COc1cc(CNCCSc2nnnn2C)cc(Cl)c1OCc1ccccc1	-12%	8%	?	?	?
Cc1ccc(CNC(=O)CN2Cc3ccccc3C2=O)cc1	-12%	-4%	-2%	-2%	-1%
O=C(CSc1nnc2[nH]c(=O)cc(-c3ccccc3)n12)Nc1ccccc1C(F)(F)F	?	?	0%	5%	1%
CC1CCN(c2ccc(-c3cccc(NS(=O)(=O)c4ccc(F)cc4F)c3)nn2)CC1	10µM*	10µM*	-7%	/	/
COc1ccc(C(=O)Nc2noc3ccccc23)cc1	6.3µM*	3.2µM*	3%	10%	11%
CCC(C(=O)NCCc1ccccc1)n1nc(C)n2c(cc3sccc32)c1=O (configuration not stated)	-15%	5%	1%	-11%	1%
COc1cc(NC(=O)c2cc(-c3ccc(Cl)c(Cl)c3)on2)cc(OC)c1OC	25µM*	?	-17%	/	/
COC(=O)c1ccc(NS(=O)(=O)c2ccc3[nH]c4c(c3c2)CCCCC4)cc1	16µM*	36%	-5%	?	-6%
O=C(CCS(=O)(=O)c1nc(-c2cccs2)cc(C(F)(F)F)n1)Nc1cc(Br)ccc1O	?	60%	?	?	10µM*

Source: PubChem BioAssay (National Center for Advancing Translational Sciences (NCATS))
